In PubChem BioAssay AID1159580 (chemical genetic matrix, 2015):
Where “and” joins values, the source holds several entries; their conditions need not be identical. Equal values may be shown once. The whole screen tested about 5,500 compounds, of which about 2,000 (36%) were called active. Inconclusive results (about 18%) are left out. Cut-off read from the data, not from the text of the source: active = normalized growth mostly below about 0.91 (no sharp cut-off); inconclusive = no clear call, values can overlap the other calls; inactive = mostly above about 0.92. The list shows a part of the results.

Assay: chemical genetic growth profiling, strain panel (AID 1159580);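 note: tested at 20 µM; growth read once vehicle control cultures reached saturation at 30 °C; 1 = growth at the plate median or of vehicle wells; lower values mean less growth of the strain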
Conditions: S. cerevisiae deletion strains, growth OD

Measured: normalized growth

O=C(O)CCCCC1SCC2NC(=O)NC21 (stereo not drawn)
inactive: locus YAL013W, strain DEP1, stronger effect = lower value 1.02 | locus YAL021C, strain ccr4, stronger effect = lower value 0.999 | locus YAL026C, strain drs2, stronger effect = lower value 0.994 | locus YAL030W, strain snc1, stronger effect = lower value 0.995 | locus YBL061C, strain skt5, stronger effect = lower value 0.989 | locus YBR009C, strain hhf1, stronger effect = lower value 0.997 | locus YBR021W, strain FUR4, stronger effect = lower value 0.977 | locus YBR023C, strain chs3, stronger effect = lower value 0.979 | locus YBR171W, strain sec66, stronger effect = lower value 0.996 | locus YBR229C, strain ROT2, stronger effect = lower value 1 | locus YBR231C, strain swc5, stronger effect = lower value 0.998 | locus YBR279W, strain paf1, stronger effect = lower value 0.997 | locus YCL011C, strain gbp2, stronger effect = lower value 0.995 | locus YCL016C, strain dcc1, stronger effect = lower value 0.995 | locus YCL029C, strain bik1, stronger effect = lower value 0.998 | locus YCL061C, strain MRC1, stronger effect = lower value 1 | locus YCL069W, strain vba3, stronger effect = lower value 0.97 | locus YCR088W, strain abp1, stronger effect = lower value 0.981 | locus YDL005C, strain med2, stronger effect = lower value 0.98 | locus YDL035C, strain GPR1, stronger effect = lower value 0.996 | locus YDL040C, strain nat1, stronger effect = lower value 1 | locus YDL074C, strain BRE1, stronger effect = lower value 1.01 | locus YDL101C, strain DUN1, stronger effect = lower value 0.989 | locus YDL134C, strain PPH21, stronger effect = lower value 1 | locus YDL185W, strain tfp1, stronger effect = lower value 0.997 | locus YDL192W, strain arf1, stronger effect = lower value 1.01 | locus YDR001C, strain nth1, stronger effect = lower value 0.985 | locus YDR069C, strain doa4, stronger effect = lower value 0.973 | locus YDR101C, strain arx1, stronger effect = lower value 0.98 | locus YDR137W, strain rgp1, stronger effect = lower value 0.983 | locus YDR150W, strain NUM1, stronger effect = lower value 1.02 | locus YDR159W, strain sac3, stronger effect = lower value 1.02 | locus YDR162C, strain NBP2, stronger effect = lower value 1.01 | locus YDR195W, strain ref2 1.01 | locus YDR297W, strain sur2, stronger effect = lower value 0.996 | locus YDR318W, strain mcm21, stronger effect = lower value 1 | locus YDR334W, strain swr1, stronger effect = lower value 0.984 | locus YDR335W, strain msn5, stronger effect = lower value 0.986 | locus YDR388W, stronger effect = lower value 1 | locus YDR392W, strain spt3, stronger effect = lower value 0.996 | locus YDR502C, strain sam2, stronger effect = lower value 0.994 | locus YEL003W, strain gim4, stronger effect = lower value 0.984 | locus YEL037C, strain rad23, stronger effect = lower value 0.992 | locus YEL061C, strain CIN8 (second series), stronger effect = lower value 1 | locus YEL061C, strain CIN8, stronger effect = lower value 1.02 | locus YER015W, strain faa2, stronger effect = lower value 0.979 | locus YER016W, strain bim1, stronger effect = lower value 0.988 | locus YER110C, stronger effect = lower value 1 | locus YER111C, strain swi4, stronger effect = lower value 1 | locus YER155C, strain BEM2 (second series), stronger effect = lower value 0.985 | locus YER155C, strain BEM2, stronger effect = lower value 0.999 | locus YER167W, strain BCK2, stronger effect = lower value 1 | locus YFR010W, strain ubp6, stronger effect = lower value 0.995 | locus YGL078C, strain dbp3, stronger effect = lower value 0.99 | locus YGL086W, strain mad1, stronger effect = lower value 0.993 | locus YGL167C, strain pmr1, stronger effect = lower value 0.99 | locus YGL173C, strain kem1, stronger effect = lower value 0.985 | locus YGL227W, strain vid30, stronger effect = lower value 1 | locus YGL240W, strain doc1, stronger effect = lower value 0.985 | locus YGL248W, strain PDE1, stronger effect = lower value 1 | locus YGL253W, strain hxk2, stronger effect = lower value 0.985 | locus YGR078C, strain PAC10, stronger effect = lower value 1.05 | locus YGR135W, strain pre9, stronger effect = lower value 0.999 | locus YGR252W, strain gcn5, stronger effect = lower value 0.944 | locus YHR013C, strain ard1, stronger effect = lower value 0.988 | locus YHR027C, strain rpn1, stronger effect = lower value 0.989 | locus YHR030C, strain SLT2, stronger effect = lower value 1.02 and 1.01 | locus YHR079C, strain IRE1 (second series), stronger effect = lower value 1.02 | locus YHR079C, strain IRE1, stronger effect = lower value 1.01 | locus YHR094C, strain hxt1, stronger effect = lower value 1 | locus YHR129C, strain ARP1, stronger effect = lower value 1.01 | locus YHR142W, strain chs7, stronger effect = lower value 0.982 | locus YHR200W, strain rpn10, stronger effect = lower value 0.996 | locus YIL066C, strain RNR3, stronger effect = lower value 1.01 | locus YIL073C, strain SPO22, stronger effect = lower value 1.02 | locus YIL125W, strain kgd1, stronger effect = lower value 0.987 | locus YIR030C, strain dcg1, stronger effect = lower value 1.01 | locus YJL092W, strain hpr5, stronger effect = lower value 0.986 | locus YJL095W, strain BCK1 (second series), stronger effect = lower value 0.998 | locus YJL095W, strain BCK1, stronger effect = lower value 1.02 and 1 | locus YJL115W, strain asf1, stronger effect = lower value 0.996 | locus YJL129C, strain trk1, stronger effect = lower value 0.954 | locus YJL134W, strain LCB3, stronger effect = lower value 1.01 | locus YJL154C, strain vps35, stronger effect = lower value 0.994 | locus YJL164C, strain tpk1, stronger effect = lower value 1 | locus YJL166W, strain qcr8, stronger effect = lower value 0.965 | locus YJL168C, strain set2, stronger effect = lower value 0.993 | locus YJL187C, strain SWE1 (second series), stronger effect = lower value 1
